Values joined by “and” are separate entries in the source; they are usually repeats but may differ in a detail not shown here. Equal entries are not always repeated. Compounds without any hit were thinned out: in the full panel of roughly 83,000, 20% have a hit.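 In brief: 96-well plates, 48 h treatment, single concentration, percent growth endpoint.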 Active and inactive are the calls of the source. Rule for the calls: active = growth percent below 10; inactive = the rest.
test system: HL-60(TB) leukemia; assay: NCI-60 one-dose screen, 48 h (100 = growth as untreated, 0 = no growth, -100 = all killed); details: 10 µM unless noted

Row | Structure (SMILES) | growth
1 | CC(=O)N1N=C(c2ccc(Cl)cc2)CC1c1cn(-c2ccccc2)nc1-c1ccc([N+](=O)[O-])cc1 (stereo not given) | 121% (inactive)
2 | O=C(Nc1cccc2[nH]c(C(F)(F)F)nc12)c1cc(Cl)ccc1Cl | 36.4% (inactive)
3 | N=C(N)N1CCc2ccccc2C1 | 93.6% (inactive) and 109% (inactive)
4 | COC(=O)CCCNS(=O)(=O)c1cc(C(=O)Nc2ccc(NC(=O)c3cc(S(=O)(=O)NCCCC(=O)OC)c(O)c(O)c3O)cc2)c(O)c(O)c1O | 68% (inactive)
5 | CC(C)(C)CC(C)(C)c1ccc(OCCOCC[N+](C)(C)CC(=O)[O-])cc1 | 96.1% (inactive)
6 | CC1CCC2(C(=O)O)CCC3(C)C(=CCC4C5(C)CCC(O)C(C)(C)C5CCC43C)C2C1C (stereo not given) | 5.83% (active) and 40.2% (inactive)
7 | CCCCCC(/C=N\NC(=S)N/N=C/C(=C/c1ccccc1)CCCCC)=C\c1ccccc1 | 68.8% (inactive)
8 | C=C(C)[C@@H]1CCC=C2CC[C@]3(C)[C@H](CC[C@@H]4[C@@]5(C)CCCNC(C)(C)[C@@H]5CC[C@]43C)[C@H]21 | 27.7% (inactive)
9 | COc1cc2cc(Oc3ccc(NC(=O)Nc4ccc(Cl)c(C(F)(F)F)c4)cc3)c(C)nc2cc1OCCN1CCCCC1 | 30.5% (inactive)
10 | IC(I)I | 98.3% (inactive)
11 | CNC(=O)c1cc(Oc2ccc(NC(=O)Nc3ccc(Cl)c(OC(C)C)c3)c(F)c2)ccn1 | 59.6% (inactive)
12 | COc1ccc2c(O)c(/C=C3\N=Nc4ncccc43)oc2c1C[C@H]1CCNC[C@H]1F | -45.4% (active)
13 | Cc1cc2c(O)c(-c3cc(Cl)ccc3Cl)c3sc(=O)oc3c2cc1C | 64.1% (inactive)
14 | CC/C(=C(/c1ccc(OCCN(C)C)cc1)c1ccc(OC(=O)CCCCCCCCC(=O)c2c(C)[nH]c(/C=C3\N=C(c4ccc[nH]4)C=C3OC)c2C)cc1)c1ccccc1 | 76.7% (inactive)
15 | N#C/C(=C\c1ccc2ccccc2c1)c1cc2ccccc2[nH]1 | 10.5% (inactive)
16 | CCc1ccccc1-n1c(N)c(C#N)c(-c2ccc(N(C)C)cc2)c(C#N)c1=O | 96.4% (inactive)
17 | Cc1cc(NS(=O)(=O)c2ccc(N=Nc3cc(N=Nc4ccc(S(=O)(=O)Nc5cc(C)nc(C)n5)cc4)c4c(NC(=O)C(Cl)Cl)cccc4c3OC(=O)C(Cl)Cl)cc2)nc(C)n1 (tested in a mixture with another compound) | 116% (inactive) and 98.5% (inactive)
18 | Cc1ccc(Cc2cnc(NC(=O)c3cc(Br)cs3)s2)cc1 | 8.08% (active)

Row | Structure (SMILES) | growth
19 | Nc1n[nH]c(-c2cc(Cl)ccc2O)c1-c1ccccc1 | 69.8% (inactive)
20 | Cc1cc(N2CCC(N3CCCC3)CC2)nc(/N=C(\N)Nc2ccc(Cl)c(Cl)c2)n1 | 90.4% (inactive)
21 | CN(C)CCOC(=O)C(C)(C)C | 89.7% (inactive)
22 | COC(=O)[C@H]1[C@H]2C[C@@H]3c4[nH]c5cc(OC)ccc5c4CCN3C[C@H]2C[C@@H](OC(=O)/C=C/c2cc(OC)c(OC)c(OC)c2)[C@@H]1OC | -40.1% (active)
23 | C#Cc1cccc(NC(=O)c2ccc(NC(=O)CCl)cc2)c1 | 11.7% [8.25 µM] (inactive)
24 | COc1ccc(-c2nc(SCC(=O)Nc3nc(-c4ccccc4)cs3)[nH]c(=O)c2C#N)cc1 | 92% (inactive)
25 | Cc1cccc2c(=O)c3c(sc12)c(NCCCN)nc1ccccc13 | -34.9% (active)
26 | CC1(C)CCCN1CCCN1c2ccccc2Sc2ccc(Cl)cc21 | 46% (inactive)
27 | Cc1ccc(-c2cc(O)c(-c3ccc(C)cc3C)cc2O)c(C)c1 | 21.2% (inactive)
28 | Nc1n[nH]c2ccc([C@@H]3Nc4cc5c(cc4[C@H]4C6CCC(C6)[C@@H]34)C(=O)NC5)cc12 (stereo not given in full) | -39.2% (active)
29 | COCCCNc1nc(NC(=O)c2ccc(F)cc2C)cc(-c2cccnc2)n1 | 106% (inactive)
30 | CCS(=O)(=O)CCCl | 99.8% (inactive)
31 | CCOC(=O)C1=C(C)N=C2Sc3cc(OC(F)(F)F)ccc3N2[C@H]1c1ccccn1 | 46.9% (inactive)
32 | Nc1c(C(=O)Nc2ccncc2)sc2nc3c(cc12)CCCCCC3 | 67.1% (inactive)
33 | O=S(=O)(NCCNc1cc(-c2c(-c3cccc(O)c3)nc3sccn23)ccn1)c1ccc(C(F)(F)F)cc1 | 15.7% (inactive)
34 | Cc1cccc(NC(=O)N/C(N)=N/c2nc(C)c(C)s2)c1 | 19.5% (inactive)
35 | CN(C)CCCOc1cccc(NC2=C(Cl)C(=O)C(Nc3cccc(OCCCN(C)C)c3)=C(Cl)C2=O)c1 | -53.2% (active)

Source: PubChem BioAssay (NCI)
